Bioassay records deposited in PubChem BioAssay by National Center for Advancing Translational Sciences (NCATS).
Shiga inhibitor: Shiga toxin inhibition; 290,000 tested, 9.2% active; Vero cells, Shiga toxin protein synthesis inhibition reporter; AID 2315; inhibition, % at 38.7 µM; in the data active = inhibition mostly above about 28%, no sharp cut-off; inactive = mostly below about 43%; note: 0% is about no effect
CHX counter: counter-screen hit for Shiga toxin inhibitors, cycloheximide; max response, %; cell reporter, cycloheximide protein synthesis inhibition counterscreen; AID 2314; 300,000 tested, 12% active; in the data active = max response mostly above about 13%, no sharp cut-off; inactive = mostly below about 14%; note: read at 38.3 µM for the half of the compounds with a filed dose; 0% is about no effect
RE007 growth inh: less growth of the S. pombe RE007 Vpr strain. Potency, µM (titrated, usually from 92.2 µM), for inactives: top-dose activity change, negative = less growth, usual class: inhibitors. 360,000 tested, 0.21% active. S. pombe RE007 Vpr strain, BacTiter-Glo ATP luminescence, 24 h; active = well fitted falling curve with a large enough effect; inconclusive = small, poorly fitted or top-dose-only effect; inactive = no such curve, though single readings can be large or run the other way; note: potency is the fitted concentration of half-maximal effect; % is set by controls: 0 for no effect and ±100 for the full control effect; nearly all actives have a fitted effect of over 50% in size
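Fission yeast strain RE007, carrying one chromosomally integrated HIV-1 vpr copy, was seeded at OD 0.01 in PMG+AL medium with 23 nL pinned compound. After 24 h at 30 °C and 99% humidity, viability was read by BacTiter-Glo luminescence.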
LmPK inh: blocks Leishmania mexicana pyruvate kinase activity | Q27686 | Potency, µM (series often up to 57.5 µM), for the others: at the highest dose activity change, negative = inhibition, hits mostly inhibitors | purified LmPK, Kinase-Glo ATP luminescence, 1 h | 290,000 tested, 0.37% active; note: potency is the fitted concentration of half-maximal effect; % is set by controls: 0 for no effect and ±100 for the full control effect
Target sequence (Q27686 whole entry, looked up): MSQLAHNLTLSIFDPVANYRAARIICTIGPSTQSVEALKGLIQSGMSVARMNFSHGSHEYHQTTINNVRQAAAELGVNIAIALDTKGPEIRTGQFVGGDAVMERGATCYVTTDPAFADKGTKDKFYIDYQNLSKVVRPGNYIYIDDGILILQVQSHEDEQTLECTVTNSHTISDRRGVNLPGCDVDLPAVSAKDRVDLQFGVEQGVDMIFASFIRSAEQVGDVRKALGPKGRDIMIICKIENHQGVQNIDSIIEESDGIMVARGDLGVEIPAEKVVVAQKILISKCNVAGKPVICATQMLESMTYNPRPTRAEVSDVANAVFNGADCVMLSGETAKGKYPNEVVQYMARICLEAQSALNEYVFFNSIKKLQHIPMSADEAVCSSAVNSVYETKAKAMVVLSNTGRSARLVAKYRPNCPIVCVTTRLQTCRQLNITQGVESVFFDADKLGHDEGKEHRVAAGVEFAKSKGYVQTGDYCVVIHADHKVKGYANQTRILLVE
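0.1 nM LmPK, 0.5 mM PEP, 0.1 mM ADP; 50 mM imidazole pH 7.2, 7 mM MgCl2, 50 mM KCl; 1 h RT. Kinase-Glo luminescence readout, normalized to no-enzyme (full inhibition) and uninhibited wells.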
Giardia FBPA inh: inhibitors of Giardia lamblia fructose-1,6-bisphosphate aldolase; A8B2U2; purified Giardia FBPA; Potency, µM (titrated, usually from 59.6 µM), without a hit: at the highest dose activity, negative = inhibition, usual class: inhibitors; 290,000 tested, 0.71% active; AID 2451; note: potency is the fitted concentration of half-maximal effect; % is set by controls: 0 for no effect and ±100 for the full control effect; nearly all actives have a fitted effect of over 55% in size
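Giardia FBPA (40 nM reagent) was preincubated 10 min at RT with compound (up to 57.5 uM final), then substrate plus GAPDH/TPI/NAD/arsenate coupling system with diaphorase/resazurin was added; resorufin fluorescence (525/598 nm) was read after 20 min.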
Tb PYK inh: T. brucei pyruvate kinase inhibition. Q57TT1. TbPYK enzyme, Kinase-Glo Plus ATP luminescence, 45 min. 410,000 tested, 0.12% active. Potency, µM (top dose mostly 76.8 µM), inactives show at the highest dose activity, negative = inhibition, hits mostly inhibitors. AID 624173; note: potency is the fitted concentration of half-maximal effect; % is set by controls: 0 for no effect and ±100 for the full control effect; nearly all actives have a fitted effect of over 50% in size
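T. brucei PYK with substrate was exposed to pin-transferred compounds across a concentration series, then started with 130 uM ADP (final). After 45 min at room temperature, Kinase-Glo Plus luminescence was read, normalized and curve-fitted.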
Starred values were filed as active, the others as inactive; ? = inconclusive; / = no result given; + = active, no number; [ ] = dose if it differs, or a comment. The full list was thinned out, with hits kept by preference. Unless noted, calls come from the whole dose curve; as a rule, active = well fitted curve in the direction sought with a large enough effect; inconclusive = small, poorly fitted or top-dose-only effect, or another doubt; inactive = no such curve, though single readings can be large; an effect the other way counts as inactive or inconclusive.

SMILES	Shiga inhibitor	CHX counter	RE007 growth inh	LmPK inh	Giardia FBPA inh	Tb PYK inh
CC(C)c1ccc(NC(=S)NNC(=O)c2cccs2)cc1	72*	42*	28%	-1%	14%	0%
COc1ccc(-c2nc(C#N)c(NCCc3ccccc3)o2)cc1OC	50	22*	1%	-1%	-3%	-5%
COc1ccc(Oc2c(Cl)cnn(-c3ccc(F)cc3)c2=O)cc1	-11	7	-21%	1%	9%	0%
NNc1nc(-c2ccccc2)nc(-c2ccccc2)c1Br	/	/	-8%	/	/	-5%
O=[N+]([O-])c1ccc(NCc2ccccc2)nc1	56*	55*	-26%	1%	-3%	-10%
COc1cc(CN2CCCC(C(=O)c3ccc4c5c(cccc35)CC4)C2)cc(OC)c1O (configuration not stated)	1	-2	-12%	0%	7.9µM*	-18%
C=CCn1c(-c2cccc3ccccc23)n[nH]c1=S	-1	-3	3%[3.69 µM]	8.9µM*	-2%	/
O=C(Nc1ccc2c(c1)OCO2)C1CCN(C(=O)c2ccc(Cl)cc2)CC1	-3	1	-7%	6%	4%	7%
COC(=O)C1=C(Nc2ccc(C)cc2)C=C(C)C(C(=O)OC)C1c1ccc(OC)cc1 (configuration not stated)	-11	5	-19%	4%	-5%	2%
CCn1cc(C(=O)NCc2ccccc2OC)c(=O)c2cc(S(=O)(=O)N3CCCCCC3)ccc21	/	/	/	/	/	-7%
C=CCn1c(Cc2c[nH]c3ccccc23)n[nH]c1=S	13	12*	6%	-20%	-9%	13µM*
COc1ccc2nc(N3C(=O)C(O)=C(C(=O)c4ccco4)C3c3ccc(OC)c(OC)c3)sc2c1 (configuration not stated)	/	/	-24%	/	/	-16%
COc1ccc(S(=O)(=O)N2CCC(C(=O)NCC3CCCO3)CC2)cc1OC (configuration not stated)	-4	-2	-8%	-10%	3%	-1%
O=C(/C=C/c1ccccc1)Nc1cccc(C(=O)O)c1	24*	35*	-9%	?	-2%	-11%
Cc1ccc2c(CN3CCCc4ccccc43)cc(=O)oc2c1C	36	27*	-1%	1%	-28%	6%
COc1cc(OC)cc(C(=O)N[C@H](C(=O)NC2=NCCS2)C(C)C)c1	/	/	24%	/	/	2%
COC(=O)c1ccc(CSc2nnc(NC(=O)C3CC(=O)N(c4ccc5c(c4)OCCO5)C3)s2)cc1 (configuration not stated)	2	20*	-9%	0%	21%	1%
Cc1ccccc1/C(N)=N/OC(=O)/C=C/c1ccccc1	159*	44*	1%	-14%	1%	1%
CN(C)C(=O)CSc1nc2ccc(N3C(=O)c4ccccc4C3=O)cc2s1	-2	1	-19%	-12%	2%	0%
CSc1ccc(/C=N/NC(=O)c2sccc2C)cc1	64*	46*	-21%	?	0%	-16%
NC(=O)c1ccc(N2CCCCCC2)c([N+](=O)[O-])c1	3	3	-14%	0%	4%	1%
Clc1ccc(-c2noc(COc3ccccc3)n2)cc1	24	-2	-2%	-3%	3%	8%
Nc1ccccc1-c1nnc(-c2ccc(-c3ccccc3)cc2)o1	43*	47*	-10%	-12%	4%	-11%
COc1ccc(OCCCC(=O)Nc2ccc3c(c2)OCCO3)cc1	+	11	1%	3%	-7%	4%
CCOc1ccc(C(=O)c2cn(Cc3ccc(OC)cc3)c3cc(OC)c(OC)cc3c2=O)cc1	/	/	/	/	/	1%
SMILES	Shiga inhibitor	CHX counter	RE007 growth inh	LmPK inh	Giardia FBPA inh	Tb PYK inh
[O-]c1c[n+](-c2ccccc2)no1	6	1	-8%	0%	0%	-7%
Cc1[nH]n(-c2ccccc2)c(=O)c1N=Nc1ccc(C(=O)O)cc1	-5	10	5%	2%	-25%	0%
O=C(Cn1ccc2cc(S(=O)(=O)N3CCCCC3)ccc21)NCCc1ccccc1Cl	/	/	/	/	/	2%
COc1cccc(CNC(=O)CCn2c(=O)c3cccn3c3ccc(F)cc32)c1OC	/	/	/	/	/	1%
COc1ccc(OC)c(C2=Nn3c(nnc3-c3ccccc3C)SC2)c1	-10	8	/	/	-16%	/
Cc1nn(CCCC(=O)NCc2ccc(Cl)cc2)c(C)c1[N+](=O)[O-]	-12	2	1%	-2%	0%	-9%
CCOC(=O)c1cc2c(cn1)[nH]c1ccccc12	59*	27*	-4%[18.4 µM]	-2%	-14%	6%
COc1ccc(OC)c(Nc2cc(C)nc3ccccc23)c1	5	-1	8%	3%	1%	-9%
CCOc1ccc(N=Cc2c(O)c3ccccc3oc2=O)cc1	78*	26*	-8%	?	-3%	-7%
COc1cc(C(=O)Nc2cc(S(=O)(=O)N3CCOCC3)ccc2N2CCOCC2)cc(OC)c1C	/	/	2%	/	/	0%
Cc1ccc(C(=O)COC(=O)c2ccc(Br)o2)cc1C	63*	40*	?	4%	-4%	3%
COc1ccc(C2CC(c3ccc4ccccc4c3)=NN2C(=O)CSc2ncccn2)cc1 (configuration not stated)	43*	15*	15%	1%	-2%	-8%
COc1cc(Cl)ccc1OCc1cc(C(=O)N(C)C2CC(C)(C)NC(C)(C)C2)no1	-3	-2	-2%	0%	/	-11%
Cc1cccc(C)c1OCc1cc(C(=O)NC2CCC(O)CC2)no1 (configuration not stated)	46	12	-3%	-9%	/	5%
COc1ccc(/C=N/NC(=S)Nc2ccccc2[N+](=O)[O-])cc1O	62*	60*	-26%	-2%	-7%	-7%
COc1ccc(-n2cnc3sc(-c4ccccc4)cc3c2=O)cc1	43	43*	11%	4%	1%	4%
CC(C)NC(=O)CSc1cn(CC(=O)N2CCCCCC2)c2ccccc12	/	/	/	/	/	-16%
COc1ccc(-c2ccc(C(=O)NCc3ccc(N(C)C)cc3)c3occc23)c(C)c1	/	/	-3%	/	/	-1%
CC(C)NC(=O)c1ccc(CN2CCc3ccccc3C2)cc1	3	1	-13%	-1%	3%	-1%
CCN(CC(=O)Nc1ccc2c(c1)OCCO2)C(=O)/C=C/c1ccccc1	47	36*	9%	10%	0%	-2%
